Reference: PubChem BioAssay
Values joined by “and” are separate entries in the source; they are usually repeats but may differ in a detail not shown here. Identical values can stand only once. Active and inactive are the calls of the source. Unless noted, no rule for the calls is given here.

Experiments:
[1] = resazurin metabolic signal in HepG2 cells – cell-based, resazurin fluorescence, 24 h, PK04 Diversity Set, profiling panel (AID 1172); conditions: HepG2 viability, higher = more signal; also: test concentration not given here
[2] = budding yeast growth changes without added modifier – OD600, strain BY4716, 24 h, basal condition, primary screen (AID 1173); conditions: S. cerevisiae BY4716 growth, OD600, 24 h; higher = more signal, called active from +8 up or from −8 down
[3] = viability profiling in MM1S myeloma cells – cell-based, resazurin fluorescence, basal, 24 h, PK04 Diversity Set, profiling panel (AID 1174); conditions: higher = more signal, called active from +8 up or from −8 down;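 also: MM1S multiple myeloma cell line; test concentration not given here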
[4] = biological target: Dihydroorotate dehydrogenase (quinone), mitochondrial (Plasmodium falciparum (isolate 3D7)) (UniProt Q08210); assay: inhibition of P. falciparum DHODH – biochemical, C-terminal His tag, absorbance 600 nm, primary screen (AID 1175); conditions: PfDHODH enzyme, DCIP absorbance 600 nm; higher = more signal, called active from +8 up or from −8 down;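 also: recombinant parasite enzyme with a five histidine tag at its C terminus; test concentration not given here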
Chain of Dihydroorotate dehydrogenase (quinone), mitochondrial (Plasmodium falciparum (isolate 3D7)) (Q08210 whole entry, looked up): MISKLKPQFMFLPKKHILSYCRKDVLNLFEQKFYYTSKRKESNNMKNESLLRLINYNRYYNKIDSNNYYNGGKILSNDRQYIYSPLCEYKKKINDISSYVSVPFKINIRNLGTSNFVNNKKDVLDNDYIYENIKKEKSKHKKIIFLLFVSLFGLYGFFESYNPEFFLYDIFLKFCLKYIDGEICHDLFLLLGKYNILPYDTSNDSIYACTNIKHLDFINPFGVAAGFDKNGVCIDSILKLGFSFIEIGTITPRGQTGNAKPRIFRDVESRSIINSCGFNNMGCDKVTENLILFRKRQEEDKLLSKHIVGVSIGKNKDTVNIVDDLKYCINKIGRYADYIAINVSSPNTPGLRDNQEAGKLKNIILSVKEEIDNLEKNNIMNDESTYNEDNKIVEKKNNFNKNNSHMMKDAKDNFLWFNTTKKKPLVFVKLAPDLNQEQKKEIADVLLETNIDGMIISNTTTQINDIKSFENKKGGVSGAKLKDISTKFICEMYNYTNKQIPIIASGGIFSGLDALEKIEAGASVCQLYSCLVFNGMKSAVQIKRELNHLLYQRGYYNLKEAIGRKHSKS

[5] = inhibition of PAO1 biofilm formation – strain PAO1, LB-PBS medium, absorbance 600 nm, primary screen (AID 1176); also: test concentration not given here; conditions: P. aeruginosa PAO1 growth/biofilm, A600, 12 h; higher = more signal
[6] = growth modulation of vineyard yeast isolate – strain RM11-1a, OD600, basal, 24 h, primary screen (AID 1177);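 also: cultures grown under basal conditions with no added stressor; test concentration not given here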; conditions: S. cerevisiae RM11-1a growth, OD600, 24 h; higher = more signal, called active from +8 up or from −8 down
[7] = growth of efflux-deficient E. coli DRC39 – strain DRC39, OD650, 24 h, E. coli filamentation inducers, primary screen (AID 1178);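 also: growth measured as culture turbidity by optical density at 650 nm; test concentration not given here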; conditions: E. coli DRC39 acrAB, higher = more signal, called active from +8 up or from −8 down
[8] = growth of efflux-deficient E. coli DRC39 – strain DRC39, OD650, 48 h, E. coli filamentation inducers, primary screen (AID 1179);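 also: screen aims at cell division blockers that make cells filament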; conditions: E. coli DRC39 delta-acrAB growth, higher = more signal, called active from +8 up or from −8 down
[9] = viability profiling in RPMI8226 myeloma cells – cell-based, resazurin fluorescence, basal, 24 h, PK04 Diversity Set, profiling panel (AID 1180); conditions: higher = more signal;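 also: RPMI8826 multiple myeloma cell line at 5000 cells per well; test concentration not given here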
[10] = biological target: E3 ubiquitin-protein ligase XIAP (Homo sapiens) (UniProt P98170); assay: small molecules binding XIAP protein – biophysical, small-molecule microarray, fluorescence 635 nm, primary screen (AID 1181); conditions: higher = more signal;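 also: score merges 667 nm emission and signal to noise over triplicate slides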
Chain of E3 ubiquitin-protein ligase XIAP (Homo sapiens) (P98170 whole entry, looked up): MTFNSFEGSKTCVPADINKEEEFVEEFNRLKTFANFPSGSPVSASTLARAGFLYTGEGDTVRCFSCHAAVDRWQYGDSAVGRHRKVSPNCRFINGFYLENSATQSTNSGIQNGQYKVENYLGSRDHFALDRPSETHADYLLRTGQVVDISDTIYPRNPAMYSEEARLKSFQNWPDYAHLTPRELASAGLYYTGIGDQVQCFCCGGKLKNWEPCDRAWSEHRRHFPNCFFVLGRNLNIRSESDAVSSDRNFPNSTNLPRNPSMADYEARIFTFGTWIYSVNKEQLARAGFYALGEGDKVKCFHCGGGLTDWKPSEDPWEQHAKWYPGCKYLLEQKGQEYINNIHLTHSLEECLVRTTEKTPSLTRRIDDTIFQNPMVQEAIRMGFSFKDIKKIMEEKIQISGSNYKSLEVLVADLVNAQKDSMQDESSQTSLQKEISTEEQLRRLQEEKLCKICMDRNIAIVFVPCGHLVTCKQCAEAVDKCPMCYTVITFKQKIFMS

| SMILES | z-score [1] | z-score [2] | z-score [3] | composite z-score [4] | z-score [5] | z-score [6] | z-score [7] | z-score [8] | z-score [9] | composite z-score [10] |
| --- | --- | --- | --- | --- | --- | --- | --- | --- | --- | --- |
| C=CCN(CCCC)C(=O)C1N(c2ccc(CCO)cc2)C(=O)C2C(C(=O)O)C3C=CC21O3 (stereo not given) | 0.533 and -0.912 | -0.539 (inactive) and -0.275 (inactive) | -0.217 (inactive) and -0.801 (inactive) | -0.51 (inactive) and -1.02 (inactive) | 0.633 (inactive) and 0.276 (inactive) | -0.639 (inactive) and 0.159 (inactive) | 0.227 (inactive) and 0.473 (inactive) | -0.248 (inactive) and 0.25 (inactive) | -0.0068 and 0.0215 | -0.53 and 0.0871 |
| COc1ccc(O[C@H]2C=C[C@@H](c3ccccc3)O[C@@H]2COC(=O)CCC(C)=NO[C@H](C)c2cn([C@H](CO)Cc3ccccc3)nn2)cc1 | 0.327 and 0.346 | 0.496 (inactive) and 1.83 (inactive) | 0.149 (inactive) and -0.116 (inactive) | 0.899 (inactive) and -0.413 (inactive) | -1.31 (inactive) and -0.491 (inactive) | 0.581 (inactive) and 1.67 (inactive) | 0.521 (inactive) and 0.693 (inactive) | -0.313 (inactive) and 0.596 (inactive) | 0.651 and 0.198 | -0.252 and -0.188 |
| CCCCCN1CC=CC23O[C@@H]4C=CCCOC(=O)C4[C@H]2C(=O)N(C(C)CO)[C@@H]3C1=O (stereo not given in full) | 1.77 and 0.86 | -0.252 (inactive) and 1 (inactive) | 1.24 (inactive) and -0.0383 (inactive) | -1.97 (inactive) and -0.391 (inactive) | -0.193 (inactive) and 0.0683 (inactive) | -0.0686 (inactive) and 0.825 (inactive) | 0.213 (inactive) and 0.0972 (inactive) | -0.123 (inactive) and -0.105 (inactive) | 1.18 and -0.0579 | 0.216 and -0.323 |
